About 1,200 (1.3%) of roughly 92,000 compounds were called active. This is one part of a sample in which actives are shown more often than they occur.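 Rule for the calls: active = activation above the mean of all tested compounds plus 3 SD (cut at about 9.5% in these data); inactive = the rest.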
Assay: TTR transcription activators in neuroblastoma reporter cells, primary screen, cell-based, luminescence, SH-SY5Y, TTR promoter Gaussia luciferase (AID 1117267);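 note: cells exposed to compounds for one day before reading; 0% = median of all test compound wells on the plate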
Details: at 16.7 µM, hits give high values, 100% = recombinant luciferase protein wells

SMILES	activation
Cc1ccc(CN2CCCOCCS2(=O)=O)cc1	11.7% (active)
CC(=O)c1ccc2c(c1)OCCOCCOc1ccc(C(C)=O)cc1OCCOCCO2	1.09% (inactive)
CCOc1ccc(NC(=O)COc2ccc(S(=O)(=O)N3CCCC3)cc2)cc1	11.4% (active)
O=C1CC(c2ccc3c(c2)OCO3)N=C2N(CC3CC3)C/C(=C/c3ccccc3)N12 (stereo not drawn)	-0.26% (inactive)
COc1ccccc1C(=O)NC(=S)Nc1ccccc1N1CCCCC1	1.44% (inactive)
CCCCCc1ccc(-c2ccc(OCC)cc2)nc1	1.61% (inactive)
COc1ccc(-c2cc(C(=O)N/N=C/c3cccnc3)c3ccccc3n2)c(OC)c1	-1.67% (inactive)
O=C1CCN(Cc2ccc([N+](=O)[O-])cc2)CCN1[C@H](CO)Cc1ccccc1	-6.98% (inactive)
Cn1nc(-c2ccccc2)c2cc([N+](=O)[O-])ccc21	2.37% (inactive)
OC(c1ccccc1)(c1ccccc1)C1CCN(CCCOc2ccccc2)CC1	-2.2% (inactive)
CC(=O)NC1(c2ccc(F)cc2)CCN(C(=O)c2c(F)cccc2F)CC1	0.91% (inactive)
CCOC(=O)c1cc(-c2ccc(Cl)s2)nc2c1c(C)nn2C	15.8% (active)
CCN(CC)S(=O)(=O)c1ccc(C(=O)N2CCN(C3=NS(=O)(=O)c4ccccc43)CC2)cc1	-0.96% (inactive)
CCOC(=O)CCc1c(C)c2ccc(OCc3nn[nH]n3)c(C)c2oc1=O	3.81% (inactive)
COc1ccc(CCNC(=O)C(Sc2ccccn2)c2ccccc2)cc1OC (stereo not drawn)	1% (inactive)
Cc1ccc(C(=O)COC(=O)CCCC(=O)NC2CCCCC2)cc1[N+](=O)[O-]	-0.69% (inactive)
CCC(=O)c1c(CC)c2n3c1=CC[C@H]3CC(Br)C=2 (stereo partly drawn)	-0.76% (inactive)
CCCCOCCCNC(=O)C[C@H]1C[C@@]2(C(=O)OC)C(=C[C@H](C(C)(C)C)O[C@@H]2C)N(CCc2ccc(OC)c(OC)c2)C1=O	14.6% (active)
COc1ccccc1N1CCN(Cc2cc(OC)c3c(c2)OCO3)CC1	16.9% (active)
Cc1ccccc1CN1CCCCC(NC(=O)Nc2ccccc2F)C1=O (stereo not drawn)	-2.49% (inactive)
CCCOC1CCCN(Cc2cn(C)nc2-c2ccccc2F)C1 (stereo not drawn)	0.85% (inactive)
N#Cc1cccc(CN2CCC(=O)N(CCO)CC2)c1	14.7% (active)
O=C(Nc1ccccc1C(=O)N1CCCCCC1)c1ccccc1Cl	21.4% (active)
Cc1cccc(C(=O)OC(C)CN2CCCC2)c1 (stereo not drawn)	2.07% (inactive)

SMILES	activation
Cc1ccc(-c2cc(C(F)(F)F)n3ncc(C(=O)N4CCCCC4c4cccnc4)c3n2)cc1 (stereo not drawn)	0.13% (inactive)
O=C1CC(N2CCN(c3ccc(F)cc3)CC2)C(=O)N1c1ccccc1 (stereo not drawn)	0.86% (inactive)
FC(F)(F)c1cc(-c2ccco2)nc(N2CCOCC2)n1	2.59% (inactive)
CCCCN(CC)C(=O)C1CCCN(S(=O)(=O)c2cccc3nsnc23)C1 (stereo not drawn)	-1.18% (inactive)
O=C(Nc1cc(Cl)cc(Cl)c1)OCCN1CCCC12CCC(c1ccccc1)CC2 (stereo not drawn)	1.93% (inactive)
CC(NC(=O)C(C)(C)C)C(c1cccs1)N1CCN(Cc2ccccc2)CC1 (stereo not drawn)	-0.04% (inactive)
CCOc1ccc(NC(=O)CSc2nc3ccccc3c(=O)n2Cc2cccs2)cc1	0.62% (inactive)
Cc1cccc(C)c1NC(=O)CN1C(=O)C(C)Oc2ccccc21 (stereo not drawn)	15.3% (active)
CC(NC(=O)CCCC1CCCCC1)c1ccc(S(N)(=O)=O)cc1 (stereo not drawn)	-0.93% (inactive)
CCC(C)[C@H]1COCCS(=O)(=O)N1Cc1ccc(C)cc1 (stereo partly drawn)	1.12% (inactive)
COc1ccc(Cn2cc(COC(=O)N(C)Cc3ccccc3)nn2)cc1	0.33% (inactive)
O=C(NCc1ccccc1)C(c1cccnc1)N(C(=O)c1csnn1)c1ccc(F)cc1 (stereo not drawn)	4.37% (inactive)
Cc1cccc(C)c1NC(=O)CN1CCN(c2ccc(F)cc2)CC1	1.02% (inactive)
O=C(NCc1cccc(C(F)(F)F)c1)c1cccc(S(=O)(=O)N2CCN(Cc3ccccc3)CC2)c1	-1.01% (inactive)
C=CCN(C(=O)Nc1ccc2c(c1)nc(C)n2C)c1ccccc1	5.19% (inactive)
O=C(CCC1CCN(C(=O)c2cccc(Cl)c2F)CC1)Nc1ccccc1	-1.31% (inactive)
COc1ccccc1CNC(=O)C1CCN(S(=O)(=O)c2ccc3c(c2)OCCO3)CC1	0% (inactive)
CCOC(=O)c1c(C)c(C(=O)NCCc2ccc(S(N)(=O)=O)cc2)c(C)n1CC	-1.43% (inactive)
O=C1CCN(CCc2ccccc2)CCN1CCOc1ccccc1	0.26% (inactive)
C/C(CC(=O)Nc1ccc(N(C)C)cc1)=N\NC(=O)c1ccccc1F	15.4% (active)
O=C(O)CSc1nccc2ccccc12	-2.92% (inactive)
CCN(CC)CCCN=C(N)N	-0.95% (inactive)
COc1ccc(-c2cc3ccc(OCc4nn[nH]n4)cc3oc2=O)cc1	0.67% (inactive)
N=c1ccn(CC(=O)NC(N)=O)c2ccccc12	10.4% (active)

SMILES	activation
O=C(NNC(=O)c1cc(S(=O)(=O)N2CCCCC2)ccc1Cl)c1ccccc1O	11.9% (active)
O=S1(=O)CCOC[C@H](CC2CCCCC2)N1Cc1ccc(F)cc1	0.81% (inactive)
O=C(NCc1ccc(Cl)cc1)C1CCN(S(=O)(=O)c2cccs2)CC1	-1.39% (inactive)
COc1ccc(-c2ccc(Nc3ccc(S(=O)(=O)N4CCCC4)cc3)nn2)cc1OC	-5.27% (inactive)
COc1ccc(CCOC(=O)CNC(=O)c2ccc(Cl)cc2Cl)cc1	-0.5% (inactive)
O=C(c1ccc(Cl)c(Cl)c1)N1CCCC1	4.23% (inactive)
COC(=O)[C@]12C[C@H](CC(=O)NCc3cccs3)C(=O)N(CCc3ccc(OC)c(OC)c3)C1=C[C@H](C(C)C)O[C@@H]2C1CC1	-0.36% (inactive)
CCOC(=O)c1c(C)oc2ccc(OCC(=O)N(CC)CC)cc12	0.72% (inactive)
CC(=O)C[C@@H]1OC[C@H](C)N1S(=O)(=O)c1ccc(C)cc1	1.64% (inactive)
COc1ccccc1N1CCN(c2nc(C)cc(=O)[nH]2)CC1	-0.14% (inactive)
CC1CCN(CCC(=O)Nc2ccccc2)CC1	0.42% (inactive)
Cc1cc(C)n2ncc(C(=O)Nc3ccc4c(c3)OCCO4)c2n1	2.76% (inactive)
Cc1noc(C)c1S(=O)(=O)NCCc1ccc(S(N)(=O)=O)cc1	13.7% (active)
CC(C)Cn1c(N)c(C(=O)COC(=O)C2CCCN2C(=O)c2cccs2)c(=O)n(C)c1=O (stereo not drawn)	-0.78% (inactive)
CN(C)c1ccc(NC(=O)CN2C3CCCC2CC(NC(=O)c2ccccc2)C3)cc1 (stereo not drawn)	-2.32% (inactive)
CCc1cc2c(NC(Cc3ccccc3)C(=O)O)ncnc2s1 (stereo not drawn)	0.89% (inactive)
O=C(CN1CCOCC1)Nc1c(Cl)cc(Cl)cc1Cl	-1.15% (inactive)
Nc1nc(SCC(=O)Nc2ccc(Cl)cc2C(F)(F)F)n[nH]1	0.01% (inactive)
CCOc1ncccc1C(=O)N(C)CC(=O)Nc1ccc(F)cc1	4.43% (inactive)
CCC(C(=O)NCc1ccccc1)n1c(Cc2cc(F)cc(F)c2)nc2ccccc21 (stereo not drawn)	-1.34% (inactive)
COc1ccc(C(C)NC(=O)C23CC4CC(CC(C4)C2)C3)cc1 (stereo not drawn)	0.59% (inactive)
CCOC(=O)c1c(-c2ccccc2)oc2ccc(OCC(=O)NN)cc12	3.27% (inactive)
CCOC(=O)[C@H]1[C@H]2COc3ccc(OC)cc3[C@@H]2N2C(=O)c3ccc(F)cc3NC(=O)[C@@]12C	1.68% (inactive)
COc1ccc(Cn2ccc3ccc(-c4ccc5ccn(Cc6ccccc6C)c5c4)cc32)cc1	2.53% (inactive)

SMILES	activation
CCCCN(C)CCNC(=O)C1CCCN(S(=O)(=O)c2cccc3nsnc23)C1 (stereo not drawn)	14.2% (active)
CCOc1ccccc1NC(=O)COc1ccc(S(=O)(=O)N2CCCC2)cc1	15.6% (active)
Cc1ccc(NC(=O)CC(=O)Nc2ccc(C)cc2)cc1	5.18% (inactive)
CCC(C)C(=O)Nc1cc([N+](=O)[O-])ccc1Cl (stereo not drawn)	0.38% (inactive)
CCOc1cccc(NC(=O)C2CCCN(S(=O)(=O)c3ccc(OC)cc3)C2)c1 (stereo not drawn)	-2.33% (inactive)
COc1ccc(NS(=O)(=O)c2ccc(C(=O)Nc3c(C)n(C)n(-c4ccccc4)c3=O)cc2)cc1	-1.99% (inactive)
COc1cccc(OC)c1C(=O)OCC(=O)/C(C#N)=C(\C)N	-0.74% (inactive)
Cc1cc(C(=O)CSc2nc(N)cc(=O)[nH]2)c(C)n1Cc1ccco1	0.58% (inactive)
CCN(C(=O)CN1C(=O)/C(=C/c2ccc(F)cc2)SC1=S)C1CCS(=O)(=O)C1 (stereo not drawn)	1.08% (inactive)
CCN([C@H](CO)C(C)C)S(=O)(=O)c1ccccc1Br	3.03% (inactive)
COc1cccc(-c2cnc(C(O)c3ccccc3OC)[nH]2)c1 (stereo not drawn)	9.73% (active)
COc1cc(C(C)=O)ccc1OC(C)C(=O)Nc1ccc(S(=O)(=O)N2CCCC2)cc1 (stereo not drawn)	10% (active)
CSCCC(NC(N)=O)C(=O)N(C)CC(=O)Nc1ccc(C)cc1 (stereo not drawn)	22.6% (active)
Cc1ccc(NC(=S)NCc2ccccc2Cl)c(C)c1	0.72% (inactive)
COc1cccc(C2CC(c3cccs3)=NN2C(=O)CSC2=NCCS2)c1OC (stereo not drawn)	-2.03% (inactive)
O=C1c2cccc(OCC(=O)N3N=C(c4cccs4)CC3c3ccc(F)cc3)c2CCN1Cc1ccccc1 (stereo not drawn)	11.2% (active)
COc1ccc(C(=O)C(C)OC(=O)c2cccc(S(=O)(=O)Nc3c(C)n(C)n(-c4ccccc4)c3=O)c2)cc1 (stereo not drawn)	0.13% (inactive)
CCOC(=O)c1c(C)oc2cc(Sc3ccccc3)c(O)c(O)c12	-2.74% (inactive)
CCCCc1cc(=O)oc2cc(C)cc(OCc3nn[nH]n3)c12	23.1% (active)
CC1CN(C(=S)Nc2ccc(Br)cc2Cl)CC(C)O1 (stereo not drawn)	-0.06% (inactive)
Cc1ccccc1Nc1c([N+](=O)[O-])ccc2nonc12	-2.33% (inactive)

Reference: PubChem BioAssay AID1117267 (The Scripps Research Institute Molecular Screening Center, 2014)
